Compounds with a hit are over-represented: about 18% of the library has one in this group of screens.
TDP1 block: qHTS Assay for Inhibitors of Tyrosyl-DNA Phosphodiesterase (TDP1); Tyrosyl-DNA phosphodiesterase 1 (Homo sapiens), Q9NUW8; recombinant TDP1, AlphaScreen DNA substrate cleavage; 350,000 compounds, 0.28% hits; Potency, µM (highest dose often 130 µM), usual class: inhibitors; AID 485290, 2010; note: nearly all actives have a fitted effect of over 40% in size
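Signal: AlphaScreen proximity between streptavidin donor and anti-FITC acceptor beads on intact substrate. Reaction: Tdp1 1 nM, substrate 15 nM final, 5 min RT after 15 min compound preincubation.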
Six1-Eya2 inh: qHTS Assay for Inhibitors of the Six1/Eya2 Interaction. AlphaScreen GST-Six1/His-Eya2 binding, biochemical; active compounds read low. 360,000 compounds, 0.56% hits. activity change, % (test concentration not listed); in the data active = activity change below about -65%; inconclusive = mostly about -30% to -63%
Target sequence (O00167 whole entry, looked up): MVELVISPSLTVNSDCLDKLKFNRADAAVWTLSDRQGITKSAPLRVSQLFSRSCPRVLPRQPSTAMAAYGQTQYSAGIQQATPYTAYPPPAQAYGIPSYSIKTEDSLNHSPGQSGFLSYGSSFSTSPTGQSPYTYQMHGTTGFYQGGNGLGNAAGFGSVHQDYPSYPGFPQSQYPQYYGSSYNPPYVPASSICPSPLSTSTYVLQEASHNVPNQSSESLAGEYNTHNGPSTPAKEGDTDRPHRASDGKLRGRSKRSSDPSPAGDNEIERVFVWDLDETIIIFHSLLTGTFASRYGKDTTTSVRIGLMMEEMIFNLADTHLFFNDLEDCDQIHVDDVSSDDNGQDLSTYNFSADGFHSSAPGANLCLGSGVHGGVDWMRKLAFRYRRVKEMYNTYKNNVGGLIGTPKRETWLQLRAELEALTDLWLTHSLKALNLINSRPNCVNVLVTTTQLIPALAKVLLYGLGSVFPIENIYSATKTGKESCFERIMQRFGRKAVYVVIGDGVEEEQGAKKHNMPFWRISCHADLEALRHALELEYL
Target sequence (Q15475 whole entry, looked up): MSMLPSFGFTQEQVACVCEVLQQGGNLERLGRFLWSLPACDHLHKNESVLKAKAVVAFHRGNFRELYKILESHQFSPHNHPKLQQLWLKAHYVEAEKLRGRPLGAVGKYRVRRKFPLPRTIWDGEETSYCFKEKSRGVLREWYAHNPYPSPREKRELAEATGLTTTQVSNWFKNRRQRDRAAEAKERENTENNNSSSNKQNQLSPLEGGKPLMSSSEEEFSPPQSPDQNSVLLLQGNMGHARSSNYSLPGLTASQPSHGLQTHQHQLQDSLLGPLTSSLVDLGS
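Homogeneous AlphaScreen proximity assay pairing GST-Six1 with His-tagged Eya2 (added as 5X mix: 250 nM and 500 nM) in 50 mM Tris pH 8.0, 300 mM NaCl, 1 mM TCEP. Glutathione donor and nickel acceptor beads; 1 h, 37 °C, dark.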
CtBP-E1A inh: qHTS Assay for Inhibitors of the CtBP/E1A Interaction | CtBP / adenovirus E1A interaction (AlphaScreen) | AID 651724, 2012 | AlphaScreen GST-E1A/His-CtBP binding, 1536-well; active compounds read low | activity change, % (no concentration beside the values) | 340,000 compounds, 0.49% hits; in the data active = activity change below about -65%; inconclusive = mostly about -30% to -63%
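Steps: dispense buffer (Tris pH 8.0, NaCl 300 mM, TCEP 1 mM, BSA, Tween 20); add 5X protein mix (GST-E1A, His-CtBP, 125 nM each); pin 23 nL compound; 2 h at 37 °C, dark; add 5X beads (50 ug/mL); 1 h; read.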
DT40 TDP1 no CPT: qHTS for Inhibitors of human tyrosyl-DNA phosphodiesterase 1 (TDP1): qHTS in cells in absence of CPT; DT40 Tdp1-/- hTDP1 cells, no CPT, ATP luminescence, 48 h; Potency, µM (doses to about 46.2 µM), usual class: inhibitors; 420,000 compounds, 15% hits; note: nearly all actives have a fitted effect of over 55% in size
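Stably hTDP1-transfected Tdp1-null chicken DT40 cells were treated with library compounds minus camptothecin and grown for at least 48 hr at 37 °C, after which cellular ATP was quantified by luminescence.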
DT40 TDP1 CPT: qHTS for Inhibitors of human tyrosyl-DNA phosphodiesterase 1 (TDP1): qHTS in cells in presence of CPT; chicken DT40 Tdp1-/-;hTDP1 cells + 20 nM CPT, ATP luminescence, 48 h; Potency, µM (top dose mostly 46.2 µM), actives largely listed as inhibitors; 420,000 compounds, 12% hits; AID 686979, 2013; note: nearly all actives have a fitted effect of over 55% in size
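Chicken DT40 Tdp1-/- cells complemented with human TDP1, 400 cells/well, exposed to compounds plus 20 nM camptothecin for at least 48 h at 37 C; viability read as ATP content by CellTiter-Glo luminescence.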
IL1B secr inh: qHTS for Inhibitors of Inflammasome Signaling: IL-1-beta AlphaLISA Primary Screen | THP-1 LPS/ATP IL-1B secretion, AlphaLISA, 16 h; active compounds read low | activity change, % at 57.5 µM | 360,000 compounds, 4.7% hits; in the data active = activity change below about -50%; inconclusive = mostly about -30% to -49%
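THP-1 cells pretreated 1 hr with compounds (up to 57.5 uM final), then stimulated with LPS (250 ng/mL final) plus ATP (1.25 mM final); secreted IL-1B measured by AlphaLISA after 16 hr, decreased signal indicating inhibition.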
Each line names hits and unclear results; the compound was inactive in the other large screens. Unless noted, calls come from the whole dose curve; as a rule, active = well fitted curve in the direction sought with a large enough effect; inconclusive = small, poorly fitted or top-dose-only effect, or another doubt; inactive = no such curve, though single readings can be large; an effect the other way counts as inactive or inconclusive.

Cc1ccccc1-c1nc(CS(=O)(=O)CC(=O)NCCc2ccccc2)c(C)o1	DT40 TDP1 CPT inconclusive
Cc1cc(C(=O)CN2C(=O)NC3(CCCc4sccc43)C2=O)c(C)n1-c1ccccc1 (stereo not drawn)	DT40 TDP1 CPT inconclusive, IL1B secr inh inconclusive
COc1cc(C(=O)O/N=C2\C=CC(=O)C(C)=C2)cc(OC)c1OC	DT40 TDP1 no CPT 16µM, DT40 TDP1 CPT 6.5µM, IL1B secr inh -72
Cc1cc(NC(=O)CS(=O)(=O)c2c[nH]c3ccccc23)no1	none
CCN(CC)c1ccc(/C=N/NC(=O)c2ccc([N+](=O)[O-])cc2)cc1	none (no result: CtBP-E1A inh)
Cc1cccc(-n2c(SCC(=O)NCc3ccco3)nc3ccccc3c2=O)c1	DT40 TDP1 no CPT inconclusive, DT40 TDP1 CPT 10.3µM, IL1B secr inh inconclusive
COc1ccc(Br)cc1CN(C)C(=O)Cc1ccc(OC)c(S(=O)(=O)N2CCOCC2)c1	DT40 TDP1 CPT inconclusive (no result: CtBP-E1A inh)
Cc1cc(NC(=O)CS(=O)(=O)c2cn(Cc3ccc(F)cc3)c3ccccc23)no1	DT40 TDP1 no CPT 10µM, DT40 TDP1 CPT 21µM
Cc1cc(NC(=O)Nc2cccc(Cl)c2)n(-c2ccccn2)n1	DT40 TDP1 no CPT 18.4µM, DT40 TDP1 CPT inconclusive, IL1B secr inh -73.2
CN(CC(=O)Nc1ccccc1Cl)C(=O)c1cccc(S(=O)(=O)N2CCN(Cc3ccccc3)CC2)c1	DT40 TDP1 no CPT 9.2µM, DT40 TDP1 CPT 11.6µM (no result: TDP1 block)
COc1cc(C(=O)ON=C2C=C(C)C(=O)C(C)=C2)cc(OC)c1OC	DT40 TDP1 no CPT 16µM, DT40 TDP1 CPT 15µM
Cc1ccc(NC(=O)CSc2ncnc3ccccc23)cc1S(=O)(=O)N1CCCCC1	DT40 TDP1 no CPT inconclusive, DT40 TDP1 CPT 25.9µM, IL1B secr inh -95.5
CCc1cc2c(-c3ccccc3)cc(=O)oc2cc1OCC(C)=O	DT40 TDP1 CPT inconclusive (no result: TDP1 block)
CCOc1ccc(C(=O)Nc2ccc3c(c2)OCCO3)cc1	none
Cc1ccc(S(=O)(=O)N(C)C)cc1NC(=O)COc1ccccc1C(=O)Nc1ccccc1	DT40 TDP1 no CPT 9.2µM, DT40 TDP1 CPT 13µM (no result: TDP1 block)
C=CCC[C@@H](Cc1ccc(F)cc1)C(=O)OC[C@@H](Cc1c[nH]c2ccccc12)NC(=O)[C@H](CC=C)CC(=O)N(CCO)Cc1ccccc1	DT40 TDP1 no CPT inconclusive, DT40 TDP1 CPT 20.6µM, IL1B secr inh inconclusive
CCOc1ccccc1OCC(=O)Nc1cc(S(=O)(=O)N2CCCCC2)ccc1OC	DT40 TDP1 no CPT inconclusive, DT40 TDP1 CPT inconclusive
COc1ccc(-c2cnc(C)o2)cc1S(=O)(=O)Nc1ccc(C)c(F)c1	DT40 TDP1 no CPT 2.6µM, DT40 TDP1 CPT 2.6µM (no result: TDP1 block, Six1-Eya2 inh, CtBP-E1A inh, IL1B secr inh)
CN(C)CCNC(=O)c1cc(Sc2ccc(F)cc2)nc2ccccc12	none (no result: Six1-Eya2 inh, CtBP-E1A inh, DT40 TDP1 no CPT, DT40 TDP1 CPT, IL1B secr inh)
Cc1[nH]n(C(N)=S)c(=O)c1C(c1ccccc1)C(C#N)C#N (stereo not drawn)	DT40 TDP1 no CPT 1.46µM, DT40 TDP1 CPT 1.46µM
O=C(O)CNc1nc(-c2ccccc2)c2cc([N+](=O)[O-])ccc2n1	DT40 TDP1 no CPT inconclusive, DT40 TDP1 CPT inconclusive
CCOc1ccc(NC(=O)c2c(NCc3cc(OC)c(OC)cc3OC)sc3c2CCCC3)cc1	DT40 TDP1 no CPT inconclusive, DT40 TDP1 CPT inconclusive (no result: Six1-Eya2 inh, CtBP-E1A inh, IL1B secr inh)
O=C(NCc1ccco1)C1CCN(S(=O)(=O)Cc2ccccc2)CC1	none

Screens deposited in PubChem by National Center for Advancing Translational Sciences (NCATS).
